The subject of experiment [1] is Human papillomavirus type 1a protein E7 (residues 44-93). As to the kind of experiment: small molecules binding HPV E7 44-93 – biochemical, small-molecule microarray, residues 44-93, 635 nm fluorescence, primary screen (AID 1108).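 Further: E7 fragment applied at 1 µg/mL in TBST for 1 h at 4 C; score combines spot fluorescence with its signal to noise ratio.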 To be noted: fluorescence 635 nm, higher = more signal.
Experiment [2] in a line: hepatitis C replication reporter changes, two-sided – Huh7 cells, luciferase reporter, HCV replication inhibitor project, primary screen (AID 1109).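 Further: huh7 hepatoma cells harbouring a luciferase neomycin HCV replicon reporter; luciferase luminescence as measure of HCV replicon replication; test concentration not given here.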 To be noted: Huh7 HCV replicon luciferase reporter, 48 h; higher = more signal.
Experiment [3] has as its target Left-right determination factor 2 (Homo sapiens) (UniProt O00292). As to the kind of experiment: small molecules binding LEFTY2 protein – biochemical, small-molecule microarray, 635 nm fluorescence scan, primary screen (AID 1110). To be noted: higher = more signal.
The target of experiment [4] is Calmodulin-1 (Homo sapiens) (UniProt P0DP23). As to the kind of experiment: small molecules binding calmodulin-1 with EGTA – biochemical, small-molecule microarray, Cy5-labelled CALM1, profiling panel (AID 1111).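 Further: labelled calmodulin applied in Tris saline Tween buffer holding calcium plus EGTA and DTT.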 To be noted: Cy5-CALM1 binding fluorescence, higher = more signal.
For experiment [5] the target is unchanged. Description: small molecules binding Ca-loaded calmodulin-1 – biochemical, small-molecule microarray, Cy5-labelled CALM1, plus calcium, artefact control for SMM control-protein annotation, profiling panel (AID 1112).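 Further: score merges spot fluorescence with signal to noise from triplicate slides.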 The settings on record: Cy5-CALM1 binding fluorescence, higher = more signal.
A short description of experiment [6]: probe aWnt5a binding to arrayed compounds – biochemical, biotinylated probe, 635/667 nm fluorescence, primary screen (AID 1113).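 Further: score merges 667 nm fluorescence intensity with signal-to-noise per printed feature.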 To be noted: small-molecule microarray, higher = more signal.
Experiment [7] can be described thus: probe aShh binding to arrayed compounds – biochemical, biotinylated probe, 635/667 nm fluorescence, primary screen (AID 1114).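 Further: probe is biotin-labelled aShh protein from a stem cell growth factor screen; measures binding of labelled protein to compounds printed on the slide; score merges feature fluorescence at 667 nm with signal-to-noise.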 The settings on record: small-molecule microarray, higher = more signal.
Experiment [8] can be described thus: probe aNog binding to arrayed compounds – biochemical, biotinylated probe, 635/667 nm fluorescence, primary screen (AID 1115).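 Further: probe is biotinylated aNog protein used at 0.15 µg/mL for 1 h at 4 C; z-score combines 667 nm fluorescence of each spot with its signal to noise.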 The settings on record: small-molecule microarray, higher = more signal.
Experiment [9] deals with Torsin-1A-interacting protein 1 (Homo sapiens) (UniProt Q5JTV8). Description: compound microarray binding of lysate hLAP1 – cell lysate, small-molecule microarray, COS7 lysate, 635/667 nm fluorescence, primary screen (AID 1116). To be noted: 635 nm fluorescence, higher = more signal.
Torsin-1A-interacting protein 1 (Homo sapiens), sequence (Q5JTV8 whole entry, looked up): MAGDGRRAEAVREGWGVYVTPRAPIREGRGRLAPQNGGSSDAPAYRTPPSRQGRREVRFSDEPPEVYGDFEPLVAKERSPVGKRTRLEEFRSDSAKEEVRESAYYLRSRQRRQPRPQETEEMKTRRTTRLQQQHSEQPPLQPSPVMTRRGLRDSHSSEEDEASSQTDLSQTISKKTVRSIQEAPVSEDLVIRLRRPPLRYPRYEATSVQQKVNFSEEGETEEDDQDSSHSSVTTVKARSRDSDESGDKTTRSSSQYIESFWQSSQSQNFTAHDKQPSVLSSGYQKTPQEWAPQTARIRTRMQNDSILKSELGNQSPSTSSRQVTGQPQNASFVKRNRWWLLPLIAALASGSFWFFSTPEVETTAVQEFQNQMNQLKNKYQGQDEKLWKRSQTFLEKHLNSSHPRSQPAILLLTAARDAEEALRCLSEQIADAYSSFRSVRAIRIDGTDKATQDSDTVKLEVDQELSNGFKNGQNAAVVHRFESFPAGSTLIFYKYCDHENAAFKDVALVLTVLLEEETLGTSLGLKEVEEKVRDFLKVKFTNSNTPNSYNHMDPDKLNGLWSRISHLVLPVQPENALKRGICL
For experiment [10], the target named is Alpha-bungarotoxin (Bungarus multicinctus) (UniProt P60615). Description: compounds binding labelled alpha-BTX control protein – biochemical, small-molecule microarray, Alexa647 label, 635/667 nm fluorescence, artefact control for SMM control protein annotation, profiling panel (AID 1117). The settings on record: alpha-BTX-A647 binding fluorescence, higher = more signal.
Alpha-bungarotoxin (Bungarus multicinctus), sequence (P60615 whole entry, looked up): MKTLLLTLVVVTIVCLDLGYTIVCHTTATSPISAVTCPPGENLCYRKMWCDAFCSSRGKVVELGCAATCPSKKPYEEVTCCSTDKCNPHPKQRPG

Experiment [11] concerns the target Albumin (Bos taurus) (UniProt P02769). Description: compounds binding labelled BSA control protein – biochemical, small-molecule microarray, Alexa647 label, 635/667 nm fluorescence, artefact control for SMM control protein annotation, profiling panel (AID 1118).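 Further: score merges 667 nm emission intensity and signal-to-noise per printed compound spot.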 The settings on record: BSA-A647 binding, fluorescence 635 nm, higher = more signal.
The nature of experiment [12]: probe aXIP binding to arrayed compounds – biochemical, NeuroSMM set, 635/667 nm fluorescence, primary screen (AID 1119).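 Further: probe is the protein aXip251-270 applied at 1 µg/mL to compound-printed slides; binding of probe to printed compounds measured as 667 nm fluorescence plus signal to noise.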 The settings on record: small-molecule microarray, higher = more signal, called active from +8 up or from −8 down.
A short description of experiment [13]: probe aNOTCH3 binding on compound microarray – biochemical, small-molecule microarray, 635/667 nm fluorescence, primary screen (AID 1120).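 Further: probe is a biotin-tagged antibody raised against NOTCH3 rather than NOTCH3 protein; score merges spot fluorescence near 667 nm with spot signal to noise.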 The settings on record: higher = more signal.
Experiment [14] is described as follows: probe aNOTCH2 binding on compound microarray – biochemical, small-molecule microarray, 635/667 nm fluorescence, primary screen (AID 1121).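 Further: score merges feature fluorescence read at 667 nm with its signal to noise.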 The settings on record: higher = more signal.
The target in experiment [15] is Carbonic anhydrase 2 (Homo sapiens) (UniProt P00918). As to the kind of experiment: compounds binding carbonic anhydrase 2 – biochemical, small-molecule microarray, Alexa647-labelled CAII, profiling panel (AID 1122). The settings on record: CAII-A647 binding fluorescence, higher = more signal.
A short description of experiment [16]: COS7 lysate on small-molecule microarray, probe aHis, 635 nm (AID 1123).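 Further: z-score combines 667nm fluorescence intensity with signal-to-noise per printed compound spot.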 The settings on record: COS7 cell lysate, fluorescence, higher = more signal.
A short description of experiment [17]: probe aLAP1 signal on lysate-treated microarray – cell lysate, small-molecule microarray, COS7 lysate, primary screen (AID 1124).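 Further: lysate comes from COS7 cells expressing LAP1 and is applied at 0.3 µg/mL; score merges spot fluorescence near 667 nm with signal-to-noise over triplicate slides.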 To be noted: probe aLAP1, fluorescence, higher = more signal.
The subject of experiment [18] is Sam68 (KHDRBS1). Description: compounds binding KHDRBS1 protein – biochemical, small-molecule microarray, 635 nm fluorescence, primary screen (AID 1125).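 Further: score merges 667 nm channel intensity with signal to noise over triplicate slides.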 To be noted: higher = more signal.
For experiment [19], the system named is Chordin-like protein 2 (CHRDL2). Description: compounds binding chordin-like 2 – biochemical, small-molecule microarray, 635 nm fluorescence, primary screen (AID 1126).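 Further: printed compound slides probed with Chrdl2 protein at 4 µg/mL for 1 h at 4 C; score merges 667 nm emission intensity with signal to noise over three replicate slides.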 The settings on record: fluorescence 635 nm, higher = more signal.
Experiment [20] deals with Concanavalin-A (Canavalia ensiformis) (UniProt P02866). Description: compounds binding concanavalin A lectin – biochemical, small-molecule microarray, Alexa647 label, 635 nm, artefact control for SMM control protein annotation, primary screen (AID 1127).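 Further: z combines 667 nm emission intensity with signal-to-noise across three replicate slides.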 To be noted: ConA-A647 binding fluorescence, higher = more signal.
Concanavalin-A (Canavalia ensiformis), sequence (P02866 whole entry, looked up): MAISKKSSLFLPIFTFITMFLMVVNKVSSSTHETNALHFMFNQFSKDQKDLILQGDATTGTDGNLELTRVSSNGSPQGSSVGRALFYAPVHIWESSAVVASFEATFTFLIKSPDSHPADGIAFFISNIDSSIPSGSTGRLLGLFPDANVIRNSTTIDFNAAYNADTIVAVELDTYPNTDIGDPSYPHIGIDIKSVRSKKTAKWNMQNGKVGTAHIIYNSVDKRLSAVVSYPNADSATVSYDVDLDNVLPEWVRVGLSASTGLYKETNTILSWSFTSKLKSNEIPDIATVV

The structures appear in SMILES notation. Activity calls are given as the source filed them.

Left-right determination factor 2 (Homo sapiens), sequence (O00292 whole entry, looked up): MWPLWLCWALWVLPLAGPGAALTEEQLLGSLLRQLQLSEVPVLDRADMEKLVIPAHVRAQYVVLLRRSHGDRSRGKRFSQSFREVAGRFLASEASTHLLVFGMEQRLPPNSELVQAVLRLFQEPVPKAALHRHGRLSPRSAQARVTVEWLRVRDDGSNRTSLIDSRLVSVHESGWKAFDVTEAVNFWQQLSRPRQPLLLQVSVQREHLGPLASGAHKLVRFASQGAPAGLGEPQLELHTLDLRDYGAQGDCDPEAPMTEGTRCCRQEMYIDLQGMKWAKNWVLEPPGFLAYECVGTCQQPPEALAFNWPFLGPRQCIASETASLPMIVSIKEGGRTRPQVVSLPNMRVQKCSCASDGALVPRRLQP
Albumin (Bos taurus), sequence (P02769 whole entry, looked up): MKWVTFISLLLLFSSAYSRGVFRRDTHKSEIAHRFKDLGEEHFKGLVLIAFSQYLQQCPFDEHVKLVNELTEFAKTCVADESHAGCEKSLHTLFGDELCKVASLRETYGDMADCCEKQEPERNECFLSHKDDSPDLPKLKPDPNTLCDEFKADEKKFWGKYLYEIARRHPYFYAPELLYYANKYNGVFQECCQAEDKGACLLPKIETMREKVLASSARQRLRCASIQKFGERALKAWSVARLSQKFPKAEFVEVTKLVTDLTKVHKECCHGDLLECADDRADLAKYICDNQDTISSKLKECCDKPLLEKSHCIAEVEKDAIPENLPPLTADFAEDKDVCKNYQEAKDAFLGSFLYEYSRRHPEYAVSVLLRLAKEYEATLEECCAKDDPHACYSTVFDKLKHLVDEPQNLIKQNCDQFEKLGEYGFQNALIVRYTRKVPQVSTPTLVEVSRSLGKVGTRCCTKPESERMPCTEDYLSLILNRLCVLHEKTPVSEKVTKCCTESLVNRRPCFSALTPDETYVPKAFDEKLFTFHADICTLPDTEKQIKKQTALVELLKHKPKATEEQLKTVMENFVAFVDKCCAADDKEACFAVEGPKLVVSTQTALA

Take `C=C(CCCC)C(=O)CC[C@H](OC(C)=O)c1ccccc1OCCO`: the composite z-score was -0.0354 in experiment [1]; 0.549 in [3]; -0.592 in experiment [4]; -1.13 in experiment [5]; -0.0182 in experiment [6]; 0.0121 in experiment [7]. Further, the composite z-score is -0.234 in [8]; 0.173 in [9]; -0.106 in experiment [10]; 0.326 in experiment [11]; 0.156 in experiment [13]; -0.0242 in [14]. Also, the composite z-score in experiment [15] is 0.113; in experiment [16], 0.0794; in experiment [17], 0.277; in experiment [18], 0.368; in experiment [19] it was 0.544; in experiment [20] it was -0.0099. Moreover, the z-score in experiment [2] is -3.4. Also, the composite Z-score in experiment [12] is 0.7 (inactive).
With `COCCCNC(=O)[C@@H]1c2ccccc2C(=O)N(Cc2cc(C(F)(F)F)cc(C(F)(F)F)c2)[C@H]1c1ccc(CO)cc1`, the composite z-score in [1] was 0.0861; in experiment [3] it was -0.323; in [4] it was 0.0808; in [5], 0.232; in experiment [6], -0.105; in [7], 0.0091. Besides, the composite z-score is 0.896 in experiment [8]; 0.208 in [9]; -0.543 in [10]; -0.873 in experiment [11]; 0.531 in [13]; 0.0282 in experiment [14]. Moreover, the composite z-score in experiment [15] is 0.685; in experiment [16] it was 1.68; in [17], -0.182; in [18], 0.299; in experiment [19], -0.716; in experiment [20] it was -1.06. This compound had a z-score in experiment [2] of -0.293. For the same compound, the composite Z-score in experiment [12] was -0.0722 (inactive).
As for `CC(C)C(=C=CC[C@@H](O)c1cccc(OCCO)c1)CCO`, the composite z-score was 0.217 in experiment [1]; 0.0381 in experiment [3]; -0.203 in experiment [4]; -0.136 in experiment [5]; -0.154 in experiment [6]; -0.229 in experiment [7]. For the same compound, the composite z-score in experiment [8] is -0.273; in [9] it was 0.393; in experiment [10], -0.529; in experiment [11], 0.161; in experiment [13], 0.0996; in [14], -0.0519. In addition, the composite z-score in [15] was 0.705; in experiment [16], 0.502; in [17] it was 0.0157; in experiment [18], 0.0316; in experiment [19], 0.55; in [20], -0.114. The z-score in [2] was 0.13. Moreover, the composite Z-score in [12] was -0.137 (inactive).
Regarding `CCCCC(=C=CC[C@@H](O)c1cccc(OCCO)c1)CCO`, the composite z-score was -0.333 in [1]; -0.125 in [3]; -0.494 in experiment [4]; 0.181 in experiment [5]; -0.18 in experiment [6]; 0.0121 in experiment [7]. Further, the composite z-score in [8] was -0.405; in [9], 0.297; in experiment [10], 2.16; in [11], 0.319; in [13], -0.119; in experiment [14], -0.142. In addition, the composite z-score in [15] is 0.34; in experiment [16] it was 0.592; in experiment [17], 0.0297; in experiment [18], 0.158; in experiment [19], -0.596; in experiment [20] it was -0.0305. For the same compound, the z-score in experiment [2] is -0.165. Further, the composite Z-score in experiment [12] is -0.462 (inactive).
For `CCCC=C(CCC)[C@@H](NC(=O)c1ccco1)c1ccc(C(=O)OC)cc1`, the composite z-score in [1] worked out at 1.43; in [3] it was 0.177; in [4], 1.37; in experiment [5] it was 1.27; in experiment [6], 0.117; in experiment [7] it was 0.202. In addition, the composite z-score in experiment [8] is 1.69; in experiment [9], 1.02; in experiment [10], 1.38; in experiment [11], 0.779; in experiment [13], 0.281; in [14], -0.0222. Moreover, the composite z-score is 0.669 in [15]; 2.72 in experiment [16]; 0.0767 in experiment [17]; 1.31 in experiment [18]; -0.618 in experiment [19]; 0.939 in [20]. This compound had a z-score in experiment [2] of -2.72. For the same compound, the composite Z-score in experiment [12] was -0.0549 (inactive).
As for `CC(C)(C)OC(=O)CC[C@]1(C(=O)N2CCOCC2)N=C(c2ccc(OCCCO)cc2)O[C@H]1c1ccccc1CN=[N+]=[N-]`, the composite z-score in [1] is 1.36; in experiment [3], -0.457; in experiment [4] it was 1.27; in experiment [5] it was 0.15; in experiment [6] it was -0.0221; in experiment [7], -0.141. Besides, the composite z-score in experiment [8] is 1.92; in experiment [9], 2.38; in [10] it was 1.68; in [11] it was 0.508; in [13] it was 0.116; in experiment [14] it was -0.0219. Further, the composite z-score in experiment [15] is 0.745; in experiment [16], 3.11; in experiment [17] it was 0.519; in experiment [18], 1.31; in [19], -0.227; in experiment [20], 0.977. The same compound yielded a z-score in experiment [2] of -0.229. Moreover, the composite Z-score in experiment [12] was 0.341 (inactive).

The record behind these values is PubChem BioAssay.
